# Assay results from PubChem BioAssay (NCATS).
# Values without a mark were called inactive. Calls of active or inactive are those of the source. Calls follow the shape of the dose curve; as a rule, active = well fitted activation curve with a large enough effect; inconclusive = small, poorly fitted or top-dose-only effect; inactive = no such curve, though single readings can be large or run the other way.
# Target: Parathyroid hormone/parathyroid hormone-related peptide receptor (Homo sapiens) (UniProt Q03431)
# Sequence (Q03431 whole entry, looked up): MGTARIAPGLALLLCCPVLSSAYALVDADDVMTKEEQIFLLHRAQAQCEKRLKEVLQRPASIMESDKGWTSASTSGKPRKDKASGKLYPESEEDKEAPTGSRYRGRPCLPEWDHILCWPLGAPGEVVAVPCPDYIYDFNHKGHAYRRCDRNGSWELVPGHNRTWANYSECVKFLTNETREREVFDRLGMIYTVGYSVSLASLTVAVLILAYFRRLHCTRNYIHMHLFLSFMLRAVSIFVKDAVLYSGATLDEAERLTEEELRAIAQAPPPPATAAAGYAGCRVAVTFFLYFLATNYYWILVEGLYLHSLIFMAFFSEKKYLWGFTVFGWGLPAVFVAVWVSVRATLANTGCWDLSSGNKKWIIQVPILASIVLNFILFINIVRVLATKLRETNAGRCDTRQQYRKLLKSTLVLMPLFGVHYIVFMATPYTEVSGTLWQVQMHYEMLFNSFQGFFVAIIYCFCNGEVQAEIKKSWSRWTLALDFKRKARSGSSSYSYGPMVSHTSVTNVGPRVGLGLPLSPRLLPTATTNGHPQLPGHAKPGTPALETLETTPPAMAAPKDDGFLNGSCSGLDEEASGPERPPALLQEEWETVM
# Test: qHTS for PTHR1 Agonists: Optimization Screen against the NCGC LOPAC library (AID 1347079); also: 0% is about no effect
# Conditions: HEK293 GP2 PTHR1 GloSensor cAMP luminescence, 1 h; series mostly up to 57.1 µM; activation: at the top concentration
# From the text: The goal of the proposed studies is to discover new compounds that act as potent agonists on the parathyroid hormone receptor type-1 (PTHR1). The PTHR1 plays critical roles in maintaining blood calcium and phosphate levels, as well as in controlling bone remodeling. PTHR1 agonists could thus be useful for treating diseases such as hypoparathyroidism and osteoporosis. In the former disease, an agonist drug would help maintain normal blood calcium and phosphate levels under conditions of parathyroid hormone deficiency. In the latter disease, an agonist drug would stimulate new bone formation and thus reduce the risk of fracture, under conditions of bone fragility, as occurs in aging. We performed an optimization assay of the quantitative high-throughput screening (qHTS) for the parathyroid hormone receptor type-1 (PTHR1) against the NCGC LOPAC library collection of […] compounds using a unique HEK-293-derived cell line (GP2) that expresses the PTHR1 and a GloSensor cAMP reporter construct. Increase in signal (activation / agonist) is the desired outcome for compounds of interest. NIH Chemical Genomics Center [NCGC] NIH Molecular Libraries Probe Production Centers Network [MLPCN] MLPCN Grant: P01 DK011794 Assay Submitter (PI): Thomas Gardella PhD, Massachusetts General Hospital
# Reagents / Controls: M-PTH (1-15) peptide hormone fragments was provided by the assay provider and was used as a control. Column 1 was treated with M-PTH titration (1:2 dilution) beginning with a final concentration of 10uM. Column 2 was treated with M-PTH final concentration of 10uM. Columns 3 and 4 were treated with DMSO only to assess background and noise signal. Assay Steps: Four microLiter of cells suspension was dispensed in a 1536-well assay plate at a final density of 3000 cells/well. The plates were incubated overnight, after which 4uL of 0.5mM of BloTium Luciferin plus 0.5mM IBMX was added. Next, the plate was incubated at 37C for 1hr before 23nL of compound (at various final concentrations from 40uM to 0.32uM) and control were added using a 1536-well array Kalypsys pin-tool. The treated plates were again incubated at 37C for another hour. Luminescence signal was obtained using the PerkinElmer ViewLux plate reader after 15min or room temperature incubation.
SMILES,activation,Potency
Clc1ccccc1C(c1ccccc1)(c1ccccc1)n1ccnc1,6.67%,
Clc1ccc(C(c2ccccc2Cl)C(Cl)Cl)cc1 (stereo not given),5.02%,
O=c1c(O)c(-c2ccc(O)c(O)c2)oc2cc(O)cc(O)c12,36.9%,
CN(Cc1cnc2nc(N)nc(N)c2n1)c1ccc(C(=O)N[C@@H](CCC(=O)O)C(=O)O)cc1,5.06%,
CC(C)Cc1ccc(C(C)C(=O)O)cc1 (stereo not given),8.16%,
COc1ccccc1OCCNCC(O)COc1cccc2[nH]c3ccccc3c12 (stereo not given),15.6%,
COc1ccc(C2CNC(=O)C2)cc1OC1CCCC1 (stereo not given),32%,
CCOC(=O)C(C)(C)Oc1ccc(Cl)cc1,-5.76%,
CN1CCN(C2=Nc3cc(Cl)ccc3Nc3ccccc32)CC1,0.0872%,
COc1ccc(CCN(C)CCCC(C#N)(c2ccc(OC)c(OC)c2)C(C)C)cc1OC (stereo not given),9.33%,
Cc1ccccc1N1C(=O)c2cc(S(N)(=O)=O)c(Cl)cc2NC1C (stereo not given),9.07%,
Cc1ccc(C(=O)Nc2ccc(S(=O)(=O)O)c3cc(S(=O)(=O)O)cc(S(=O)(=O)O)c23)cc1NC(=O)c1cccc(NC(=O)Nc2cccc(C(=O)Nc3cc(C(=O)Nc4ccc(S(=O)(=O)O)c5cc(S(=O)(=O)O)cc(S(=O)(=O)O)c45)ccc3C)c2)c1,-21.3%,
COc1ccc2[nH]cc(CCNC(C)=O)c2c1,-26.2%,
Nc1nc2c(ncn2COC(CO)CO)c(=O)[nH]1,-14.9%,
O=C(C1CCCCC1)N1CC(=O)N2CCc3ccccc3C2C1 (stereo not given),-7.81%,
CC[N+](CC)(CC)CCOc1cccc(OCC[N+](CC)(CC)CC)c1OCC[N+](CC)(CC)CC,16.6%,
CN1C(C(=O)Nc2ccccn2)=C(O)c2ccccc2S1(=O)=O,46.9%,
CCC1(c2ccccc2)C(=O)NCNC1=O,-27.5%,
Cc1cn([C@H]2C[C@H](N=[N+]=[N-])[C@@H](CO)O2)c(=O)[nH]c1=O,16.3%,
O=c1[nH]cc(F)c(=O)[nH]1,-52.5%,

SMILES,activation,Potency
O=C(c1ccc(OCCN2CCCCC2)cc1)c1c(-c2ccc(O)cc2)sc2cc(O)ccc12,23.2%,
CN1C2CCC1CC(OC(=O)C(CO)c1ccccc1)C2 (stereo not given),,inactive
Cn1cnc2c1c(=O)[nH]c(=O)n2C,-30%,
Clc1ccc2c(c1)C(N1CCNCC1)=Nc1ccccc1O2,-4.75%,
COC(=O)Nc1nc2ccc(C(=O)c3cccs3)cc2[nH]1,22.7%,
Cn1c(=O)c2[nH]cnc2n(C)c1=O,5.67%,
Cn1c(=O)c2c(ncn2C)n(C)c1=O,-13.9%,
CC(C)C(=O)Nc1ccc([N+](=O)[O-])c(C(F)(F)F)c1,10.1%,
Cc1cnc(C(=O)NCCc2ccc(S(=O)(=O)NC(=O)NC3CCCCC3)cc2)cn1,18.5%,
CCN1CCCC1CNC(=O)c1cc(S(=O)(=O)CC)c(N)cc1OC (stereo not given),-17%,
CC12CC3CC(C)(C1)CC(N)(C3)C2,-7.85%,
CN(C)c1nc(N(C)C)nc(N(C)C)n1,57.6%,
CCOC(=O)Nc1ccc(NCc2ccc(F)cc2)nc1N,35.8%,
CCOC(=O)c1ncn2c1CN(C)C(=O)c1cc(F)ccc1-2,-14.7%,
NS(=O)(=O)c1cc2c(cc1Cl)NCNS2(=O)=O,-21.8%,
O=C(Nc1ccc([N+](=O)[O-])cc1Cl)c1cc(Cl)ccc1O,-21.2%,
C[C@H]1c2cccc(O)c2C(O)=C2C(=O)[C@]3(O)C(O)=C(C(N)=O)C(=O)[C@@H](N(C)C)[C@@H]3[C@@H](O)[C@@H]21,20.2%,
N[C@@H](Cc1c[nH]c2ccc(O)cc12)C(=O)O,-15.6%,
COc1cc2nc(N(C)CCCNC(=O)C3CCCO3)nc(N)c2cc1OC (stereo not given),-13.3%,
OCCN1CCN(CCCN2c3ccccc3Sc3ccc(C(F)(F)F)cc32)CC1,-20.5%,
